# The panel holds about 83,000 compounds, 20% with a hit somewhere; the sample as a whole holds those more often.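 Note: values are percent growth. 100 is the growth of untreated cells, values between 100 and 0 indicate rising inhibition; between -100 and 0 indicates cell death.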 A number with no mark means an inactive call. Active and inactive are the calls of the source. Rule for the calls: active = growth percent below 10; inactive = the rest.
# Legend:
# Test in all cases: NCI-60 one-dose screen, 48 h (100 = growth as untreated, 0 = no growth, -100 = all killed)
# Settings in all cases: 10 µM unless noted
# DU-145 prostate = system: DU-145 prostate
# K-562 leukemia = system: K-562 leukemia
# MALME-3M melanoma = system: MALME-3M melanoma
# MDA-MB-231 breast = system: MDA-MB-231 breast
# RXF 393 renal = system: RXF 393 renal
# SF-268 CNS = system: SF-268 CNS
# SF-295 CNS = system: SF-295 CNS
# SF-539 CNS = system: SF-539 CNS
# UACC-257 melanoma = system: UACC-257 melanoma
# M14 melanoma = system: M14 melanoma
SMILES,growth (DU-145 prostate),growth (K-562 leukemia),growth (MALME-3M melanoma),growth (MDA-MB-231 breast),growth (RXF 393 renal),growth (SF-268 CNS),growth (SF-295 CNS),growth (SF-539 CNS),growth (UACC-257 melanoma),growth (M14 melanoma)
O=S(=O)(Nc1ccccc1Cl)c1ccc(-c2cnc(C3CC3)o2)cc1,13.5%,20.1%,47.3%,34.8%,-27% (active),53.5%,12.2%,-22.7% (active),69.4%,19%
COc1cccc(C2CC(=O)Nc3cc4c(cc32)CCC4)c1OC (stereo not given),51.9%,14.1%,55.7%,60.3%,57%,66.2%,29%,60.7%,71.7%,25.5%
Cc1c(C(=O)Nc2nc(-c3ccccc3)cs2)nnn1-c1cccc2ccccc12,64.7% [50 µM],30.5% [50 µM],55.4% [50 µM],68.7% [50 µM],89.1% [50 µM],72.5% [50 µM],37.2% [50 µM],69.2% [50 µM],44.9% [50 µM],64.7% [50 µM]
O=[N+]([O-])c1cc2c(cc1Br)C1C(C3C2C(Cl)(Cl)C(Cl)=C(Cl)C3(Cl)Cl)C(Cl)(Cl)C(Cl)=C(Cl)C1(Cl)Cl (stereo not given),108%,105%,80.8%,108%,96.9%,102%,95.8%,94.9%,92.9%,90.6%
CCCCCCCC/C=C\CCCCCCCCOc1cccc(CC(=O)NCC[N+]2(C)CCCC2)c1,92.7%,60.2%,88.9%,81.6%,13%,65.5%,96.4%,98.8%,98.9%,89.2%
CCN(CC)c1ccc(/C=C(\C#N)c2cc3ccccc3[nH]2)cc1,74.1%,14.2%,71.7%,48.6%,94%,71.8%,46.9%,58.3%,81.5%,29.6%
CC1(C)CC(=O)C2=C(C1)Nc1cc3c(cc1C2c1ccc(F)cc1)OCO3 (stereo not given),117%,87.8%,81.2%,108%,82.3%,92.5%,64.3%,102%,110%,115%
COc1ccc2c(c1)c(=O)oc1c(C)c(OCC(C)=O)ccc12,86.8%,102%,112%,114%,103%,85.6%,93.9%,94.3%,96.2%,112%
CCCCC(=O)N/N=C/c1cc(I)cc(I)c1O,51%,32.1%,75.8%,57%,74.6%,43.1%,41.2%,28.8%,41.8%,56.4%
CSc1ccc(OC(C)=O)cc1C,94%,114%,95.5%,113%,98.5%,94.3%,97.7%,98.5%,97.6%,101%
O=C(N/N=C/c1ccc(F)cc1)c1[nH]c2ccc(I)cc2c1-c1ccccc1,15.7%,75.4%,71.5%,16.5%,39.6%,34.6%,22.1%,-18.1% (active),93.3%,28.4%
COc1cc(/C=N/NC(=O)c2cnn3c2NC(c2ccccc2)C3)ccc1OC1CCCC1 (stereo not given),26.5%,18.7%,40.1%,52.7%,-27.9% (active),36.9%,6.52% (active),-15.6% (active),43.4%,22.8%
COC(=O)[C@H]1CCCN1C(=O)[C@H]1CCCN1C(=O)[C@@H](Cc1c[nH]c2ccccc12)NC(=S)Nc1cc(C(F)(F)F)cc(C(F)(F)F)c1,51.7%,34.2%,47.4%,44.5%,56.3%,36.1%,-50.5% (active),74.4%,75.4%,44.4%
c1ccc2cc(Cn3c(-c4ccc5ccccc5c4)[n+](Cc4ccc5ccccc5c4)c4ccccc43)ccc2c1,-19.2% (active),-45.1% (active),-58% (active),-72.9% (active),-65% (active),-83.5% (active),-79.1% (active),-75.2% (active),-38.5% (active),-72.8% (active)
O=C1/C(=C/c2ccc(F)cc2)CN(Cc2cn(CCNc3ccnc4cc(Cl)ccc34)nn2)C/C1=C\c1ccc(F)cc1,5.98% (active),5.23% (active),-80.6% (active),-39.7% (active),-97.2% (active),-80.2% (active),-55.5% (active),-78.5% (active),-72.5% (active),-49.7% (active)
COc1ccc(C2CC(c3cc(OC)c(OC)c(OC)c3)=NN2c2ccc(S(N)(=O)=O)cc2)cc1 (stereo not given),85.7%,33.1%,101%,51.3%,79.3%,72.9%,55.2%,77.8%,73.7%,64.6%
O=C(N/N=C(\CS(=O)(=O)c1ccccc1)c1cc2cc(Br)ccc2oc1=O)c1ccccc1,105%,112%,111%,94.2%,126%,98%,98.6%,101%,107%,106%
COc1cc(C(F)(F)F)ccc1-c1cc(-c2ccc(F)cc2)n[nH]1,95.7%,97.5%,90.8%,80.2%,92.4%,101%,97.6%,91.2%,82.5%,93.1%
Clc1cccc(Cl)c1Nc1ccc2nnc(-c3ccncc3)n2n1,111%,57.1%,98.2%,114%,109%,107%,96%,95.7%,97.8%,99.1%
Cc1nc(-c2ccccc2)cc2c(O)c(C(=O)N/N=C/Cc3ccccc3)[nH]c(=O)c12,113%,76.6%,116%,113%,127%,103%,117%,103%,94.5%,106%

# Source: PubChem BioAssay (NCI)
